Eleven compounds from ChEMBL document CHEMBL3988442, “University of Dundee, Small-Polar-MMV Screening Library” (2021) can be followed below.

The structures appear in SMILES notation. For some of these results: Potency and affinity values are given separately.

Holding throughout (design): scale not given: direction of the effect not stated beside the values
For experiment [1], the target named is Protein translocase subunit SecA (Escherichia coli (strain K12)) (UniProt P10408). As to the kind of experiment: Assay to Identify E. coli SecA ATPase Inhibitors. The experiment is classed as functional. Conditions: 30 µM.
For experiment [2], the target named is T1, Ubiquitin-activating enzyme e1, putative (Leishmania donovani (strain BPK282A1)) (UniProt E9BSI1).
T1 sequence (whole entry): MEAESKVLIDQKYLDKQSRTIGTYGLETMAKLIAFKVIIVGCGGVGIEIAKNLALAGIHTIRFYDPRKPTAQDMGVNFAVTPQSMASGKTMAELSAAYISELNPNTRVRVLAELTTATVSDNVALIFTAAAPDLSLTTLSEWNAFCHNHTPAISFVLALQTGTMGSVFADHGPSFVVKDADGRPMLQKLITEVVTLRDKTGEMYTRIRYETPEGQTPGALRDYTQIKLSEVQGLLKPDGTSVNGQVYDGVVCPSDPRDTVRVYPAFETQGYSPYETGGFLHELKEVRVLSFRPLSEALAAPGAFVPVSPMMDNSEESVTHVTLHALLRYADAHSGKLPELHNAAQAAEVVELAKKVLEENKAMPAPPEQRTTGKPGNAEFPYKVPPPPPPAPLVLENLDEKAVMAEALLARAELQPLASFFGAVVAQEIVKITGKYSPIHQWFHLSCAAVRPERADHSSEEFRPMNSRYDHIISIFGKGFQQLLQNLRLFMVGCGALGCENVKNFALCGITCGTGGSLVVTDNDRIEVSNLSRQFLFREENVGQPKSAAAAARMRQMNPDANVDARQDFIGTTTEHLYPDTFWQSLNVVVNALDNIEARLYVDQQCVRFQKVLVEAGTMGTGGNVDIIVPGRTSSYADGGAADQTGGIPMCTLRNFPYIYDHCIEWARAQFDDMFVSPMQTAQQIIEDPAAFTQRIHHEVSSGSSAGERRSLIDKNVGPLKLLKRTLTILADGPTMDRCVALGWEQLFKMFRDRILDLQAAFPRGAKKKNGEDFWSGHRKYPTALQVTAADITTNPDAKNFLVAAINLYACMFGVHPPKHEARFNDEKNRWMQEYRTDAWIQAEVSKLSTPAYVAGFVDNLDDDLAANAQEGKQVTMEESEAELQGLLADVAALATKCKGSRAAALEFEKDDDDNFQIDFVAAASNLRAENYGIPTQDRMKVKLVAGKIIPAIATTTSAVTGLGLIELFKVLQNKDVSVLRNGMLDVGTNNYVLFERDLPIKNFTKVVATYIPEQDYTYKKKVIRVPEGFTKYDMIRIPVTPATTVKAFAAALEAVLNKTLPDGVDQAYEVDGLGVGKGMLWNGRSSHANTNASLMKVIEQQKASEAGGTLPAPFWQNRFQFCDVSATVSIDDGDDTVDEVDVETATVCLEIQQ
As to the kind of experiment: Leishmania donovani Ubiquitin Activating Enzyme (LdE1). The experiment is classed as functional. Particulars: 30 µM.

Experiment [3] concerns the target AMP-activated protein kinase, AMPK (Homo sapiens) (UniProt P54646+O43741+P54619+Q9UGJ0+Q9Y478+Q13131+Q9UGI9). The experiment in a line: AMP-dependent Kinase enzyme assay. An in vitro enzyme assay that detects ADP turnover that is directly proportional to AMPK activity. This uses naive AMPK that is activated during the assay with MK-8722. The experiment is classed as functional. Conditions: 30 µM.

Experiment [4] deals with Sialic acid-binding Ig-like lectin 9 (Homo sapiens) (UniProt Q9Y336). As to the kind of experiment: Hs-Siglec9 ALPHAscreen SOP 20170721. Conditions: 10 µM. (In general: Bead proximity is the source of the signal in Alpha formats.)
For a further experiment, the system named is Trypanosoma cruzi. As to the kind of experiment: Trypanosoma cruzi phosphomannomutase and mannose-1-phosphate guanylyltransferase assay. The experiment is classed as functional. Conditions: 10 µM.
For experiment [5], the target named is T2, Arginase-2, mitochondrial (Homo sapiens) (UniProt P78540).
T2 sequence (whole entry): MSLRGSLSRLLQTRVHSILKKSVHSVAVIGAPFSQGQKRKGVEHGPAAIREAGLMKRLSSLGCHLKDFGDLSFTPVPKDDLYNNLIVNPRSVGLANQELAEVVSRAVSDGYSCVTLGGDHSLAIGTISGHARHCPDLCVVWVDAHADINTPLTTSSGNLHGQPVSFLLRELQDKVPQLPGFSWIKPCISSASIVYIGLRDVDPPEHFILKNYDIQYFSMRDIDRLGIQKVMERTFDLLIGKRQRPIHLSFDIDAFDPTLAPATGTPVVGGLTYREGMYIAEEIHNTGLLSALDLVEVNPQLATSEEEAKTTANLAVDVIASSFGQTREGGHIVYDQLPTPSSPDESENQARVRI
As to the kind of experiment: in vitro enzyme assay to detect the production of urea directly proportional to the activity of Arginase II. Also: in the data most compounds retested in dose-response had high values. It counts as functional. Conditions: 33.3 µM.

Experiment [6] deals with T3, Proteasome subunit beta (Trypanosoma cruzi) (UniProt O96673).
T3 sequence (whole entry): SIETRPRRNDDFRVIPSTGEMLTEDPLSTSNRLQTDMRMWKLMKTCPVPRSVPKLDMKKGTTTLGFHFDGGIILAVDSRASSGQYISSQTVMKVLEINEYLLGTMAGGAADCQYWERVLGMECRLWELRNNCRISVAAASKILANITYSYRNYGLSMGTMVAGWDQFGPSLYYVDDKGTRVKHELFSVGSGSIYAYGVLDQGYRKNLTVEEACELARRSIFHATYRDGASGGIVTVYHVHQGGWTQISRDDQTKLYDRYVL
The experiment in a line: Trypanosoma cruzi proteasome chymotrypsin-like activity (TcProtChymo) assay. Also: in the data most compounds retested in dose-response had high values. The experiment is classed as functional. Conditions: 9.37 µM.

The species entered for another experiment is Homo sapiens. The experiment in a line: To identify inhibition of the IFN signalling (Jak-Stat) pathway via expression of an eGFP reporter gene under the control of an IFN-stimulated response element (ISRE) containing MxA promoter. It counts as functional. Particulars: 30 µM. Background: A reporter such as luciferase makes a cellular process visible.

For experiment [7], the target named is T4, Tyrosyl-tRNA synthetase, putative (Trypanosoma cruzi (strain CL Brener)) (UniProt Q4DSP6).
T4 sequence (whole entry): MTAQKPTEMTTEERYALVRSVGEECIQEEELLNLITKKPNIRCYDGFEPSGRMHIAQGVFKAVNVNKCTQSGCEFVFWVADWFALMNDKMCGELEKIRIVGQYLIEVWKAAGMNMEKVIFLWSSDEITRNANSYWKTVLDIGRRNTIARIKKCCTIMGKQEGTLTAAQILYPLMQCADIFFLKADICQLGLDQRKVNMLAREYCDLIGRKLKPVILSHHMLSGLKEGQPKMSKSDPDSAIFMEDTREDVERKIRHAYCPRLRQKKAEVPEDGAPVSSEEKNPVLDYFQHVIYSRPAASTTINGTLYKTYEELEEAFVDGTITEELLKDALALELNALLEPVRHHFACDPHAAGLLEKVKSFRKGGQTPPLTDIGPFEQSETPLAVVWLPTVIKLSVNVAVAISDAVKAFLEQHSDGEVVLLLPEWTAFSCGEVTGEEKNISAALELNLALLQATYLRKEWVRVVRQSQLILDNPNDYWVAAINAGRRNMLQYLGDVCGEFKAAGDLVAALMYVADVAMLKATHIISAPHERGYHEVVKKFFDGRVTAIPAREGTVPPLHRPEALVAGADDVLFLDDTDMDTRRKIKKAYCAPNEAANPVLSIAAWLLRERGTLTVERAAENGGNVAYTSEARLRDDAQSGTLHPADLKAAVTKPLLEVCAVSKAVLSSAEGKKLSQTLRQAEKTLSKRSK
The experiment in a line: Trypanosoma cruzi tyrosyl tRNA synthetase (TcYRS) _High Tyrosine SOP. Also: in the data most compounds retested in dose-response had high values. The experiment is classed as functional. Particulars: 30 µM.

The target in experiment [8] is T4, Tyrosyl-tRNA synthetase, putative (Trypanosoma cruzi (strain CL Brener)). As to the kind of experiment: Trypanosoma cruzi tyrosyl tRNA synthetase (TcYRS) SOP. The experiment is classed as functional. Particulars: 30 µM.
Experiment [9] deals with Chromo domain-containing protein 1 (Saccharomyces cerevisiae (strain ATCC 204508 / S288c) (Baker's yeast)) (UniProt P32657). As to the kind of experiment: ScCHD-1 Enzyme Inhibition Assay. Also: in the data most compounds retested in dose-response had high values. The experiment is classed as functional. Particulars: 30 µM.
Sequence of Chromo domain-containing protein 1 (Saccharomyces cerevisiae (strain ATCC 204508 / S288c) (Baker's yeast)) (P32657 whole entry, the tested form may be a part): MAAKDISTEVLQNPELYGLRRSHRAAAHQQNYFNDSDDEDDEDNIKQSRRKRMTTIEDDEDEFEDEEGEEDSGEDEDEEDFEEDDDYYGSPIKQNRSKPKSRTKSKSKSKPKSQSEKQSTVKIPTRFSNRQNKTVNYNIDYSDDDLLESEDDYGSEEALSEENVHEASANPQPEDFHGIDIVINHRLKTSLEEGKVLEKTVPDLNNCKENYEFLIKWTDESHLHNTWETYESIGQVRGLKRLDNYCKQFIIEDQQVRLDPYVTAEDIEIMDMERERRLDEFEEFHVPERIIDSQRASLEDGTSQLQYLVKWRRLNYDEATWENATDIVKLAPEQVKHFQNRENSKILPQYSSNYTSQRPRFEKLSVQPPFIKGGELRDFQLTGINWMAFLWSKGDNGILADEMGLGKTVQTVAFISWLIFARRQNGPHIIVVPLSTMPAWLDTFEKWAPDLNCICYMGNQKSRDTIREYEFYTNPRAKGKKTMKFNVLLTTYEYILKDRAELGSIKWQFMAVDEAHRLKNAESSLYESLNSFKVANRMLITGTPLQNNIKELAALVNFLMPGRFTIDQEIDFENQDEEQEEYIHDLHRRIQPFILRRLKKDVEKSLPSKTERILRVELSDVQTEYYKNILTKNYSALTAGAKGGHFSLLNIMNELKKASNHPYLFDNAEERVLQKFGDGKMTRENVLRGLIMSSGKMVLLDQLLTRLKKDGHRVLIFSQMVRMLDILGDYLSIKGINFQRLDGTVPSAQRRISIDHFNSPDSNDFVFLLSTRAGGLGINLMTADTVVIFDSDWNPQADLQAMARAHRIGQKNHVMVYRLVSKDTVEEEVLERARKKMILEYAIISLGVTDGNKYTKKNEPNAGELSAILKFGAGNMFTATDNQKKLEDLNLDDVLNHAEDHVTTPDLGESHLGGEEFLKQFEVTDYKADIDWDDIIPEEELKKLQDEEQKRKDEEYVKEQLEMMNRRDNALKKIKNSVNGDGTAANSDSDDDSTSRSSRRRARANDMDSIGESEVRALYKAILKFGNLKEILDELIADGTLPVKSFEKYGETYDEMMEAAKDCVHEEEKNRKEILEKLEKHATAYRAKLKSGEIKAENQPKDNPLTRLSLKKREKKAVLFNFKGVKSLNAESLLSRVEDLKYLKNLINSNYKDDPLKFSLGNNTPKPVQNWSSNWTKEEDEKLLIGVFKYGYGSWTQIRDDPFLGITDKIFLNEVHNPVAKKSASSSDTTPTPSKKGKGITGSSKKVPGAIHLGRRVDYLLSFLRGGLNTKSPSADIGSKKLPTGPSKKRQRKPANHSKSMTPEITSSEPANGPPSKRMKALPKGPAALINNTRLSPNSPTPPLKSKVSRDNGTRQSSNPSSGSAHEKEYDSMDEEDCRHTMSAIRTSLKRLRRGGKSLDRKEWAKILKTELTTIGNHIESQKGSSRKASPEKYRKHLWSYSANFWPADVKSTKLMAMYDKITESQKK

Sequence of Sialic acid-binding Ig-like lectin 9 (Homo sapiens) (Q9Y336 whole entry): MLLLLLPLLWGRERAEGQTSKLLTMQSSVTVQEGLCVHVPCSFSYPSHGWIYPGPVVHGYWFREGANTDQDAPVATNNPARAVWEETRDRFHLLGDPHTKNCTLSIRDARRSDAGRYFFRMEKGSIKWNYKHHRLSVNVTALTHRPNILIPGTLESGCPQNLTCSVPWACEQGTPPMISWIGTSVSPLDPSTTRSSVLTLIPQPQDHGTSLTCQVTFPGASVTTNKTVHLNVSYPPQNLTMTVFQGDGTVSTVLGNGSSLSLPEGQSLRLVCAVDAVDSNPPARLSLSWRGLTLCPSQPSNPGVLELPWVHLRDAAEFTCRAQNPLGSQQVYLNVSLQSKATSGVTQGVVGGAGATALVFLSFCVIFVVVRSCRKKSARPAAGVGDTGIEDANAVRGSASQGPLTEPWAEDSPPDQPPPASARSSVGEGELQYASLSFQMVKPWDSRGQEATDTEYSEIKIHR
Sequence of Protein translocase subunit SecA (Escherichia coli (strain K12)) (P10408 whole entry): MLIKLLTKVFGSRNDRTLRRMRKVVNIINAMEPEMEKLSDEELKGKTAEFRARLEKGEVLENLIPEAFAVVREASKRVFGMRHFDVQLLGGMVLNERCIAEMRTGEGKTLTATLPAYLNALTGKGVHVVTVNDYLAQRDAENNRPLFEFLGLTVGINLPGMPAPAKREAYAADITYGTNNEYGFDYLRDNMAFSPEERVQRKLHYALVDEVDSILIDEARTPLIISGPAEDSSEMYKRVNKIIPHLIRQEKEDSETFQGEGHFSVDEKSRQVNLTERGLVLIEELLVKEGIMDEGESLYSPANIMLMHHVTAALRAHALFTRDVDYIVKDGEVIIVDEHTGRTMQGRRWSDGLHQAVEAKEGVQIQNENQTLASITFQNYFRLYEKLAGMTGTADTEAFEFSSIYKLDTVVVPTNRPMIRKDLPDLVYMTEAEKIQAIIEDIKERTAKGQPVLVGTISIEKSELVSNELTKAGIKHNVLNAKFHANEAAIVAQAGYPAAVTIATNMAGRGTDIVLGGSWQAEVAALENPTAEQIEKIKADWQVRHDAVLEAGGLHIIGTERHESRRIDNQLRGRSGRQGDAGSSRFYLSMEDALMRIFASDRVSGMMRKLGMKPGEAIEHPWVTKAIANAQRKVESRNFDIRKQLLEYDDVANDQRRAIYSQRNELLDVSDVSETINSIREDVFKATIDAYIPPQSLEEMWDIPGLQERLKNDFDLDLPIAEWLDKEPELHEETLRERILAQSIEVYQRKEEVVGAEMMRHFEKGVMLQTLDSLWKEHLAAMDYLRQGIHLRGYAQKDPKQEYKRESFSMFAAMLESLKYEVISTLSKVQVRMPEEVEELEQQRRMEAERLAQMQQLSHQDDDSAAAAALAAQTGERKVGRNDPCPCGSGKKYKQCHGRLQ

Take `CC(=O)NCC(=O)N1CCN(CC2CC2)c2ncccc2C1`: the Percent Effect in experiment [1] was -4.55%; in [2] it was 8%; in experiment [3], 8.23%; in [4], 6.27%; in the experiment with Trypanosoma cruzi, -0.394%; in [5], -0.233%. Further, the Percent Effect is 11% in experiment [6]; 0.904% in the experiment filed under Homo sapiens; 9.57% in experiment [7]; 16.7% in experiment [8]; -2.61% in experiment [9].

On to `CC(C)NC(=O)Nc1ccc(CS(=O)(=O)C(C)(C)C)cc1`, for which the Percent Effect in experiment [1] is -3.43%; in experiment [2], 2.63%; in [3], 7.37%; in experiment [4], 5.76%; with Trypanosoma cruzi, -2.82%; in experiment [5], -2.37%. The Percent Effect was 23.1% in experiment [6]; 7.3% in the experiment filed under Homo sapiens; 2.13% in [7]; 10.4% in experiment [8]; -2.88% in experiment [9].

Turning to `Cc1ccc(C)c(-n2ccc3nc(N4CCCC4)ncc3c2=O)c1`, the Percent Effect in [1] is -0.118%; in [2] it was -6.67%; in experiment [3], 21.7%; in experiment [4] it was 3.47%; with Trypanosoma cruzi, -2.16%; in experiment [5] it was -6.16%. Moreover, the Percent Effect was -2.96% in experiment [6]; -1.59% in the experiment filed under Homo sapiens; 3.17% in [7]; -5.13% in experiment [8]; -0.262% in experiment [9].

For the compound `CCc1ccc(CN2CCC3(CC2)CNC(=O)CO3)o1`, the Percent Effect in experiment [1] is -2.61%; in [2] it was 2.7%; in experiment [3], 1.59%; in [4] it was -0.0986%; in the experiment with Trypanosoma cruzi, 1.76%; in [5], 1.25%. In addition, the Percent Effect in [6] is 1.77%; in the experiment filed under Homo sapiens it was -14.2%; in experiment [7] it was 2.97%; in experiment [8], -3.66%; in [9], -0.389%.

As to `Cc1nn(C)c2c(NCc3cccnc3)nc(C3CC3)nc12`, the Percent Effect in [1] was -3.37%; in experiment [2] it was 15.6%; in experiment [3], 11.8%; in experiment [4], 13.7%; in the experiment on Trypanosoma cruzi it was 5.61%; in experiment [5], 24.8%. For the same compound, the Percent Effect in [6] is 12.8%; in the experiment filed under Homo sapiens, 12.8%; in experiment [7], 1.07%; in experiment [8], 13.6%; in experiment [9], 0.869%.

On to `Cc1cc(NS(=O)(=O)c2ccccc2F)ccc1-n1cccc1C(=O)O`, for which the Percent Effect in experiment [1] was -2.35%; in experiment [2] it was 2.63%; in [3], 6.59%; in [4], 4.36%; with Trypanosoma cruzi, -1.27%; in experiment [5], -7.1%. For the same compound, the Percent Effect in experiment [6] was 24.1%; in the experiment listed under Homo sapiens, -10.4%; in experiment [7], -4.25%; in experiment [8], 0%; in experiment [9] it was -2.97%.

Regarding `CCc1nc(N)sc1C(=O)N1CCCC(CCc2ccccc2C)C1` (stereo unspecified), the Percent Effect in [1] was -4.6%; in experiment [2], 5.41%; in [3], -6.81%; in experiment [4], 34.1%; in the experiment with Trypanosoma cruzi, 4.59%; in [5], -0.744%. In addition, the Percent Effect in experiment [6] was 10.6%; in the experiment filed under Homo sapiens, 34.9%; in [7], 9.68%; in experiment [8], 18.5%; in experiment [9] it was -1.19%.

In the case of `Cc1cccc(NC(=O)[C@@H]2CCCN2CC(=O)N2CCCCCC2)n1`, the Percent Effect is -4.79% in experiment [1]; 16% in experiment [2]; -8.35% in experiment [3]; 23.6% in experiment [4]; 5.75% in the experiment on Trypanosoma cruzi; 34.4% in experiment [5]. Further, the Percent Effect is 14.8% in experiment [6]; -1.75% in the experiment filed under Homo sapiens; 4.92% in experiment [7]; 16.1% in [8]; -6.64% in experiment [9].

Regarding `Cn1ccc2ccnc(CC3CN(C(=O)C4CCC(F)(F)CC4)C3)c21`, the Percent Effect was -2.7% in experiment [1]; 6.76% in experiment [2]; 5.92% in experiment [3]; 5.61% in experiment [4]; -0.395% in the experiment with Trypanosoma cruzi; -0.696% in experiment [5]. The Percent Effect was 9.05% in [6]; 1.45% in the experiment filed under Homo sapiens; 6.45% in experiment [7]; 14.3% in [8]; -12.4% in experiment [9].

In the case of `CC(NC1(CNC(=O)Cn2cccn2)CCOCC1)c1ccccc1` (stereo unspecified), the Percent Effect was -5.93% in [1]; 13.5% in [2]; -3.26% in experiment [3]; 21.8% in experiment [4]; 6.35% in the experiment with Trypanosoma cruzi; 3.72% in experiment [5]. In addition, the Percent Effect is 9.01% in experiment [6]; -4.77% in the experiment filed under Homo sapiens; 0% in [7]; 16.1% in experiment [8]; -5.87% in experiment [9].

Consider `CC(C)(C)c1ccc(C2(C(=O)NCCCS(C)(=O)=O)CC2)cc1`, for which the Percent Effect in [1] was -2.57%; in [2] it was 7.79%; in [3] it was 1.11%; in experiment [4], 4.51%; in the experiment on Trypanosoma cruzi, -7.77%; in experiment [5], -1.38%. The Percent Effect is 7.16% in [6]; 0.292% in the experiment filed under Homo sapiens; 1.07% in experiment [7]; 6.17% in experiment [8]; -0.462% in experiment [9].
